In the library only some 10% were active in any assay of this set; here they are far more common.
G9a inh: inhibitors of human histone lysine methyltransferase G9a. G9a H3K9 monomethylation, AlphaScreen, 2 h. Potency, µM (highest dose often 102 µM), without a hit: at the top dose activity, negative = inhibition, usual class: inhibitors. actives 8.8% (n = 350,000). AID 504332; further: potency means the concentration at half of the fitted maximal effect; on the % scale 0 is the no-effect control and ±100 the full control effect; nearly all actives have a fitted effect of over 75% in size
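G9a (20 nM) preincubated 15 min RT with compounds, then 500 nM biotinylated H3K9 peptide and 20 uM SAM added; 2 h RT reaction. Monomethyl-H3K9 product detected by AlphaScreen with anti-H3K9me1 antibody, streptavidin donor and anti-rabbit IgG acceptor beads.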
HP1b chromo inh: blocks HP1-beta chromodomain binding to methylated histone tails; AlphaScreen HP1-beta / biotin-H3K9me3 peptide binding; P83916; Potency, µM (top dose mostly 114 µM), for inactives: top-dose activity change, negative = inhibition, actives largely listed as inhibitors; AID 540317; actives 0.56% (n = 390,000); further: potency means the concentration at half of the fitted maximal effect; nearly all actives have a fitted effect of over 70% in size
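Compound inhibition of the preformed complex between 50 nM HP1-beta and 50 nM biotinylated H3K9me3 peptide was read by AlphaScreen. Buffer was PBS pH 7.4 with 0.01% Tween-20. Incubations ran 30 min at room temperature, with 10 ug/mL donor/acceptor beads.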
BAZ2B inh: blocks human BAZ2B. Q9UIF8. Potency, µM (highest dose often 114 µM), for inactives: top-dose activity change, negative = inhibition, actives largely listed as inhibitors. actives 4.4% (n = 360,000). AlphaScreen BAZ2B-H3K14Ac peptide displacement; further: potency means the concentration at half of the fitted maximal effect; on the % scale 0 is the no-effect control and ±100 the full control effect; nearly all actives have a fitted effect of over 60% in size
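AlphaScreen displacement of biotin-H3(5-23)K14Ac peptide (50 nM final) from BAZ2B (50 nM final) in PBS pH 7.4, 0.01% Tween-20; complex preformed 30 min RT, then compounds (top 110 uM) 30 min RT, beads 20 min dark.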
CtBP-E1A inh: blocks the CtBP interaction with E1A. AlphaScreen GST-E1A/His-CtBP binding, 1536-well; active compounds read low. activity change, % (no concentration beside the values). actives 0.49% (n = 340,000). AID 651724; in the data active means activity change below about -65%; inconclusive means mostly about -30% to -63%; further: on the % scale 0 is the no-effect control and ±100 the full control effect
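Steps: dispense buffer (Tris pH 8.0, NaCl 300 mM, TCEP 1 mM, BSA, Tween 20); add 5X protein mix (GST-E1A, His-CtBP, 125 nM each); pin 23 nL compound; 2 h at 37 °C, dark; add 5X beads (50 ug/mL); 1 h; read.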
Six1-Eya2 inh: blocks human Six1 binding to Eya2. activity change, % (no concentration beside the values). actives 0.56% (n = 360,000). AID 651725. AlphaScreen GST-Six1/His-Eya2 binding, biochemical; active compounds read low. Q15475+O00167; in the data active means activity change below about -65%; inconclusive means mostly about -30% to -63%; further: on the % scale 0 is the no-effect control and ±100 the full control effect
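Six1/Eya2 binding was read as AlphaScreen signal after compounds were pinned into GST-Six1 plus His-tagged Eya2 (5X stock 250/500 nM) in pH 8.0 Tris/NaCl/TCEP buffer, beads added, then incubated 1 h, 37 C, dark.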
JMJD2A Tudor: blocks the human JMJD2A Tudor domain | O75164 | actives 4.4% (n = 390,000) | Potency, µM (highest dose often 114 µM), without a hit: at the top dose activity change, negative = inhibition, hits mostly inhibitors | AlphaScreen JMJD2A-Tudor / H3K4me3 peptide binding; further: potency means the concentration at half of the fitted maximal effect; on the % scale 0 is the no-effect control and ±100 the full control effect; nearly all actives have a fitted effect of over 50% in size
* hit, by the source's call; ? = inconclusive; / = not tested or not shown; ! = repeats disagree; [ ] = remark or other dose. Unless noted, the call rests on the fitted dose curve; in most records, active means well fitted inhibition curve with a large enough effect; inconclusive means small, poorly fitted or top-dose-only effect; inactive means no such curve, though single readings can be large or run the other way.

SMILES	G9a inh	HP1b chromo inh	BAZ2B inh	CtBP-E1A inh	Six1-Eya2 inh	JMJD2A Tudor
OCCSc1nc(N2CCOCC2)nc(N2CCOCC2)n1	-27%	23%	5%	-3	5	4%
Cc1nonc1CN(C)C(=O)c1ccc(OC2CCN(Cc3ccccn3)CC2)cc1	?	56%	-39%	0	6	-3%
CCOC(=O)c1ccc(NC(=S)NCCCn2ccnc2)cc1	?	38%	56µM*	0	-14	-26%
O=C(COC(=O)C1CC(=O)N(c2ccc3c(c2)OCCO3)C1)NC1CCCc2ccccc21 (stereo unspecified)	79µM*	21%	-32%	2	-1	-9%
CCOc1ccc(C(=O)CC(NCc2cccs2)C(=O)O)cc1 (stereo unspecified)	25µM*	6%	-26%	-16	13	89µM*
O=C(O)c1cccc(-c2ccc(/C=N/NC(=O)C3COc4ccccc4O3)o2)c1 (stereo unspecified)	40µM*	8%	?	-18	-14	-16%
CCCn1cc(SCC(=O)NCc2ccco2)c2ccccc21	40µM*	15%	?	-8	-14	-31%
COc1ccc(N2CCN(c3ccnc4cc(Cl)ccc34)CC2)cc1	32µM*	40µM*	40µM*	-4	-4	35µM*
CCn1ccnc1CN(C)Cc1cn(-c2ccccc2)nc1-c1ccc(OC)cc1F	?	-9%	-31%	-25	-17	40µM*
COc1ccc(N2CC(C(=O)Nc3nnc(SCCC4OCCO4)s3)CC2=O)cc1 (stereo unspecified)	7%[12.7 µM]	13%	-18%	2	0	5%
O=C1C=C(c2ccc3cc[nH]c3c2)C[C@@H](c2ccc3c(c2)OCO3)C1	-4%[0.501 µM]	?	50µM*	?	-12	56µM*
CC1CCN(C(=O)c2ccc3c(c2)N(Cc2ccccc2F)C(=O)c2ccccc2S3(=O)=O)CC1	-7%[59 µM]	18%	-38%	/	/	-21%
COC(=O)N1[C@H](Cc2ccccc2)C=C[C@]1(C)C(=O)NCc1ccccn1	?	39%	-31%	-2	-2	-28%
COc1ccc(C(CNC(=O)c2cc(SC)ccc2Cl)N(C)C)cc1 (stereo unspecified)	-9%	49%	0%	4	-1	2%[11.4 µM]
Cc1ccc(O)c(C2=NCCNC(C(F)(F)F)=C2)c1	?	0%	-8%	-6	-12	18%
S=c1nc(C2CCCCC2)n(-c2ccccc2)[nH]1	3.5µM*	38%	-25%	2	4	16µM*
COC(=O)c1ccc(CNC(=O)c2c3c(nc4ccccc24)CCN(Cc2ccccc2)C3)cc1	?	37%	-1%	-12	-9	-29%
O=C1SC(Nc2ccc(Cl)cc2)C(=O)N1Cc1ccccc1 (stereo unspecified)	-43%[59 µM]	75%	15%	/	/	8%
Cc1ccc(NS(=O)(=O)c2cccc3nsnc23)cc1C	-37%	-3%	?	-10	-22	-23%
CCCCN(C(=O)CSc1nnc(-c2ccc(Cl)cc2)o1)c1c(N)n(CC(C)C)c(=O)[nH]c1=O	1µM*	6%	0%	-10	10	-12%
COc1ccc(NC(=O)CSc2nn3c(=O)c(C)nnc3s2)cc1	83%	57%	-11%	-93*	-86*	?
CN(C)c1cccc(C(=O)Nc2nc3ccccc3[nH]2)c1	50µM*	?	35µM*	-20	?	45µM*
OC(CN1CCN(Cc2ccccc2)CC1)c1ccc(F)cc1 (stereo unspecified)	?	54%	-25%	7	-1	-33%
Cc1[nH]n(-c2ccccc2)c(=O)c1N=Nc1cccc(S(=O)(=O)N2CCOCC2)c1	-1%	?	-2%	0	-15	56µM*
CCCCc1ccc(S(=O)(=O)NNC(=S)NCc2ccco2)cc1	-8%[59 µM]	11%	-11%	-24	-26	-24%
SMILES	G9a inh	HP1b chromo inh	BAZ2B inh	CtBP-E1A inh	Six1-Eya2 inh	JMJD2A Tudor
N#CCCn1cc(C(=O)CN2C(=O)C(=O)N(C3CCCC3)C2=O)c2ccccc21	50µM*	-2%	-5%	3	3	-15%
S=C(NCCc1ccccc1)NCCc1ccccc1	-1%[59 µM]	11%	-7%	5	9	-20%
Cc1ccc(/C=N/n2c(COc3ccccc3)n[nH]c2=S)s1	4%[0.501 µM]	-5%	?	-2	-5	56µM*
CNc1nc(-c2ccccc2)c(-c2ccccc2)s1	/	28%	/	/	/	-11%
CCOC(=S)SCC(=O)N1CCc2ccccc2C1C1C(=O)CCCC1=O (stereo unspecified)	?	5%	?	0	-5	-13%
O=C(O)c1cccc(-n2c(O)c(C=C3N=c4ccccc4=N3)sc2=S)c1	50µM*	-16%	-37%	2	-7	?
COCCCn1c(=O)c2ccccc2n(Cc2ccccc2)c1=O	6.3µM*	41%	?	14	6	-5%
O=C(COc1ccccc1)Nc1nnc(S(=O)(=O)N2CCCCC2)s1	0%	60%	-23%	11	8	-11%
CC(=O)N(Cc1ccc(F)cc1)c1cccc(C)c1C	39%	47%	-13%	2	15	-1%
COc1ccc(Cl)cc1NC(=O)CSc1nc(-c2ccco2)cc(C(F)(F)F)n1	-2%[59 µM]	37%	0%	/	/	9%
Cn1c(C(=O)N2CCc3ccccc3C2)cc2oc3ccccc3c21	?	?	?	?	?	79µM*
COc1ccc(/C=N/NC(=O)c2ccncc2)cc1OC	17%[12.7 µM]	30%	-2%	0	8	2%
Nc1cc([N+](=O)[O-])ccc1Nc1ccccc1	40µM*	-33%	?	-27	-19	?
Cc1cc(-c2nc3ncccc3o2)ccc1NC(=S)NC(=O)C(C)C	3%	41%	-11%	16	0	-14%
CSc1ccc(/C=N/NC(=O)CN2CCN(Cc3ccc(Cl)cc3)CC2)cc1	-7%[59 µM]	?	19%	-14	-14	-21%[57.1 µM]
CCOC(=O)C1CN(c2cc3c(cc2F)c(=O)c(C(=O)O)cn3CC)OC1C(=O)OCC (stereo unspecified)	40µM*	13%	?	3	-2	56µM*
COc1ccc(CNc2ccnc(-c3cccc(NS(C)(=O)=O)c3)n2)c(OC)c1	9%[0.501 µM]	/	/	/	/	/
Oc1ccc(/C=N/N(c2ccccc2)c2ccccc2)cc1O	-148%	?	-18%	-19	-17	56µM*
CC(C)[C@H](NC(=O)[C@@H]1Cc2ccccc2CN1C(=O)OC(C)(C)C)C(=O)NCC1CCCO1 (stereo partly specified)	-2%	48%	-5%	12	13	-4%
O=C(CSc1ncc2c(n1)-c1ccccc1N(Cc1ccc(Cl)cc1)S2(=O)=O)c1ccc(Cl)cc1	1%[59 µM]	46%	3%	/	/	0%
COc1cc(CC(=O)Nc2ccc3c(c2)CCC3)cc(OC)c1OC	4%[59 µM]	28%	2%	3	-7	-16%
C[C@@H](C(=O)N1CCN(c2ccccc2)CC1)N1C(=O)C2CC=CCC2C1=O (stereo partly specified)	/	36%	/	3	5	6%
COc1ccc(OC)c(S(=O)(=O)N2CCN(Cc3ccccc3)CC2)c1	/	28%	-9%	/	-1	1%
COc1ccc(C2=Nn3c(nnc3-c3cccnc3)SC2)cc1OC	?	43%	3%	-77*	-69*	-13%

Assay outcomes (PubChem)
